Laboratory results: ChEMBL document CHEMBL1961873, “Compounds: GSK PKIS; Assays: Nanosyn kinase panel” (2012)

How the values were obtained:
[1] = molecular target: Sphingosine kinase 1 (Homo sapiens) (UniProt Q9NYA1); settings: at 1 µM;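 also: mean SPHK1 inhibition value reported from the GSK PKIS kinase panel screen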
[2] = molecular target: T1, Sphingosine kinase 2 (Homo sapiens) (UniProt Q9NRA0); settings: at 0.1 µM
T1 sequence (whole entry): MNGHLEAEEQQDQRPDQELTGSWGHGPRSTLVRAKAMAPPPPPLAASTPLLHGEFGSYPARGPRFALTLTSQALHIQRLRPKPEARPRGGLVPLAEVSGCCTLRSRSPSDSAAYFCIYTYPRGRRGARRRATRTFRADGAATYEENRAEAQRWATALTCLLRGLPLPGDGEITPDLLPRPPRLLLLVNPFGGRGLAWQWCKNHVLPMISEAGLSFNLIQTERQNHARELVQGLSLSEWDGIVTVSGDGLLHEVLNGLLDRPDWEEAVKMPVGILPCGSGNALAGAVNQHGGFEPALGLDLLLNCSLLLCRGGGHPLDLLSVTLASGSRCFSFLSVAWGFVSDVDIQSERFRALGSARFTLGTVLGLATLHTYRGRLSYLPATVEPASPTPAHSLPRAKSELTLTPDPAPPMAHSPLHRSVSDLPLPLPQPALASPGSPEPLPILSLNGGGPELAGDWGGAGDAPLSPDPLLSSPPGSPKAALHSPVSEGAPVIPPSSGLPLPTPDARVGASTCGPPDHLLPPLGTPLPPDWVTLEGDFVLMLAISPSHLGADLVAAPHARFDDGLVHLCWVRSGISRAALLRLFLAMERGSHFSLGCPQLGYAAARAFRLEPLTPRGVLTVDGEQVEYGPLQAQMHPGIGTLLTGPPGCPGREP

[3] = molecular target: T1, Sphingosine kinase 2 (Homo sapiens); settings: at 1 µM
[4] = molecular target: Casein kinase II subunit alpha (Homo sapiens) (UniProt P68400); settings: at 0.1 µM
[5] = molecular target: Casein kinase II subunit alpha (Homo sapiens) (UniProt P68400); settings: at 1 µM
[6] = molecular target: T2, Inhibitor of nuclear factor kappa-B kinase subunit alpha (Homo sapiens) (UniProt O15111); settings: at 0.1 µM
T2 sequence (whole entry): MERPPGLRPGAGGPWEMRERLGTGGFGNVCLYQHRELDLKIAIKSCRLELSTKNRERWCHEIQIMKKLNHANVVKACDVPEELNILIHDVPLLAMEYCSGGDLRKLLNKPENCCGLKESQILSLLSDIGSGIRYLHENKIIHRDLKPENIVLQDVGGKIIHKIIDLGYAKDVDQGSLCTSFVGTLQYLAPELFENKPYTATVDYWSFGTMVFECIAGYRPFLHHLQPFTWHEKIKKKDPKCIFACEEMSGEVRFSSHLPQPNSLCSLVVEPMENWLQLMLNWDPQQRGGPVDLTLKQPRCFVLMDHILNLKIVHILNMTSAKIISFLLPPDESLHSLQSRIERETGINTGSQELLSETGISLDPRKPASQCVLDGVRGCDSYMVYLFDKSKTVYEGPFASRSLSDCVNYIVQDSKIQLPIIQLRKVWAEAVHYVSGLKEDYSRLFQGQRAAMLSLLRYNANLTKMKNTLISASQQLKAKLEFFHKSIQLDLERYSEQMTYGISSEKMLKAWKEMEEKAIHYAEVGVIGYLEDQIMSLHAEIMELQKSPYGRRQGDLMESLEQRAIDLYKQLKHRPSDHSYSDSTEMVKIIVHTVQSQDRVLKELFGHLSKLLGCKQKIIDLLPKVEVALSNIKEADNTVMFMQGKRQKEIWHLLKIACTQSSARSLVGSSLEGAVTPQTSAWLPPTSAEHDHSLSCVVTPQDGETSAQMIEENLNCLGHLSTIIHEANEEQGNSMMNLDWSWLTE

[7] = molecular target: T2, Inhibitor of nuclear factor kappa-B kinase subunit alpha (Homo sapiens); settings: at 1 µM
[8] = molecular target: T3, Inhibitor of nuclear factor kappa-B kinase subunit beta (Homo sapiens) (UniProt O14920); settings: at 0.1 µM
T3 sequence (whole entry): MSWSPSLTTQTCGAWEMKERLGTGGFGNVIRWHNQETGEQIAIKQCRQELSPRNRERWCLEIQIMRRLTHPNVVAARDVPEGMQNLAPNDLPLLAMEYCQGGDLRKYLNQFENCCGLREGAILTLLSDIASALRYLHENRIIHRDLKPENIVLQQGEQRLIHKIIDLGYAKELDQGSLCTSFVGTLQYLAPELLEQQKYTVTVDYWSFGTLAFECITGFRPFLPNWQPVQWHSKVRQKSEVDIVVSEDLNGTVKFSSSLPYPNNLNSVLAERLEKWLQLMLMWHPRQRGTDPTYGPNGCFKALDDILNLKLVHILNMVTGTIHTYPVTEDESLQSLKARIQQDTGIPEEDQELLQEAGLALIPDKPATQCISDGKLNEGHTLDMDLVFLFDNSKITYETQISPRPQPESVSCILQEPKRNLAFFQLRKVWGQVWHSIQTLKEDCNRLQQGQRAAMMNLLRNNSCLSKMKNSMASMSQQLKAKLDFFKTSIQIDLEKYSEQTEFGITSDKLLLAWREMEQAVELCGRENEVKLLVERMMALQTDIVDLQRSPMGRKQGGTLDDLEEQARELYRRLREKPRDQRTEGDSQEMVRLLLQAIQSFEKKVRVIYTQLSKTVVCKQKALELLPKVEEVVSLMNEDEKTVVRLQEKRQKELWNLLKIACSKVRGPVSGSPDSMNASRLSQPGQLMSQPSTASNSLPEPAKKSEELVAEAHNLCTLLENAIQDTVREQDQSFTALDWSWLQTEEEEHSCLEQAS

[9] = molecular target: T3, Inhibitor of nuclear factor kappa-B kinase subunit beta (Homo sapiens); settings: at 1 µM
[10] = molecular target: T4, Inhibitor of nuclear factor kappa-B kinase subunit epsilon (Homo sapiens) (UniProt Q14164); settings: at 0.1 µM;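 also: mean inhibition of IKKε reported, from the GSK PKIS dataset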
T4 sequence (whole entry): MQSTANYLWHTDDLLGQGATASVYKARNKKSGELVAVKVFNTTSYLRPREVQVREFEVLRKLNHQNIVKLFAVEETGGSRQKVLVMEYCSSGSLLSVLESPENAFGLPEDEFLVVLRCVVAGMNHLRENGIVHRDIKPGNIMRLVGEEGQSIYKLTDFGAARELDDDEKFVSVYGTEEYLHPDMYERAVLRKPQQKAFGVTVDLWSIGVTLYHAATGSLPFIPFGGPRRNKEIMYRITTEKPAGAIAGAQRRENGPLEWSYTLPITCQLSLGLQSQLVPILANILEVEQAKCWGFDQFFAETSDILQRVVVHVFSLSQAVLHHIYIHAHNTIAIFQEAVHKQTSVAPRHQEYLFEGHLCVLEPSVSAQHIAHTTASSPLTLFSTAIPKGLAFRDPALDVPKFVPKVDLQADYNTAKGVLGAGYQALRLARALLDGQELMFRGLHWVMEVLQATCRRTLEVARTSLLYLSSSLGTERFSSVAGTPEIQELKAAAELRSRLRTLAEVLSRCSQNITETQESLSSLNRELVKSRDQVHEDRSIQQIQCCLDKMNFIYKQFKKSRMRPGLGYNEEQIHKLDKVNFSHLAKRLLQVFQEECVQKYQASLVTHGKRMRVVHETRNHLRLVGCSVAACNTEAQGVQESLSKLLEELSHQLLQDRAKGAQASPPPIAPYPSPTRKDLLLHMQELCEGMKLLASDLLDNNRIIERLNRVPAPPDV

Sphingosine kinase 1 (Homo sapiens), sequence (Q9NYA1 whole entry): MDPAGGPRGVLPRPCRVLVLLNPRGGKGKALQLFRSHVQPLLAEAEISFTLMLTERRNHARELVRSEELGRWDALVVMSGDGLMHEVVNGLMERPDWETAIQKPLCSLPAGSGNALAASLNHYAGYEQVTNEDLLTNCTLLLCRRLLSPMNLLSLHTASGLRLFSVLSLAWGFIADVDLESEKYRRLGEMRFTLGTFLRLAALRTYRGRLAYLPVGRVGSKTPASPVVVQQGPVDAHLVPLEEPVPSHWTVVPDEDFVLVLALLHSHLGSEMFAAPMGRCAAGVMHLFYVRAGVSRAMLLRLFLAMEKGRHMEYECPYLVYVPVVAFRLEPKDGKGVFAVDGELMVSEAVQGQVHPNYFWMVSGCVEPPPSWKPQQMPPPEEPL
Casein kinase II subunit alpha (Homo sapiens), sequence (P68400 whole entry, looked up): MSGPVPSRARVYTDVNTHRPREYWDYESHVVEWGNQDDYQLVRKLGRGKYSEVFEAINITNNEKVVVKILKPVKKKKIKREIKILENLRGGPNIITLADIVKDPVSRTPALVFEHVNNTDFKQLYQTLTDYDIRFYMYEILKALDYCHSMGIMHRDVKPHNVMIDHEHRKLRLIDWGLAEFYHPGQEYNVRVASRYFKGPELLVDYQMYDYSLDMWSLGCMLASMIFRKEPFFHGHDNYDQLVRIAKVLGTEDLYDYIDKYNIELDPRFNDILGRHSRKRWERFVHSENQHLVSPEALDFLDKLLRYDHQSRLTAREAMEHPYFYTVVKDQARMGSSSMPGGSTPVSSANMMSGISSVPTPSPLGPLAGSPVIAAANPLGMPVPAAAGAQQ

SMILES | inhibition [1] [%] | inhibition [2] [%] | inhibition [3] [%] | inhibition [4] [%] | inhibition [5] [%] | inhibition [6] [%] | inhibition [7] [%] | inhibition [8] [%] | inhibition [9] [%] | inhibition [10] [%]
CS(=O)(=O)CCNCc1nc(-c2ccc3ncnc(Nc4ccc(F)c(Cl)c4)c3c2)cs1 | 0.42 | 0.49 | -0.93 | 1.14 | 5.94 | -4.65 | -4.39 | -0.32 | 1.99 | 1.53
COc1cc2ncn(-c3cc(O[C@@H](C)c4ccccc4Cl)c(C(N)=O)s3)c2cc1OC | -1.61 | -0.7 | 0 | 6.99 | 3.34 | 4.16 | 8.5 | 6.47 | 4.88 | 5.3
CCc1cccc(NC(=O)Nc2ccc(Oc3ccc4nc(NC(=O)OC)[nH]c4c3)cc2)c1 | -3.46 | -1.39 | -2.51 | 1.32 | 4.86 | 4.74 | -0.97 | 3.09 | 2.83 | 2.77
CCCN1CCC(Oc2cc(Nc3nc(Nc4cccc(F)c4C(N)=O)c4cc[nH]c4n3)c(OC)cc2Cl)CC1 | 0.63 | -0.36 | 0.09 | 0.96 | 7.7 | -0.06 | -9.18 | -1.77 | -4.88 | -2.26
O=C1NC(=O)C(c2ccc(Cl)cc2)=C1Nc1ccc(Cl)c(C(=O)O)c1 | -0.08 | 2.29 | 0.32 | -0.4 | -2.48 | 11.5 | 4.5 | 0.8 | -1.44 | -4.08
O=C1NC(=O)C(N2CCc3ccccc32)=C1c1ccc(Cl)cc1 | 2.74 | 0.69 | 0.87 | 1.59 | -1.39 | 5.45 | 4.39 | 5.07 | 4.89 | 3.79
COc1ccc(-c2nn3ncccc3c2-c2ccnc(Nc3ccc(Cl)c(C(F)(F)F)c3)n2)cc1 | -2.15 | -0.61 | 0.61 | 2.8 | 8.2 | 5.34 | 3.48 | 5.25 | 8.22 | 4.71
NS(=O)(=O)c1cccc(-c2ccc3c(NC(=O)C4CC4)n[nH]c3c2)c1 | 2.86 | 0.74 | -0.18 | 0.11 | -0.44 | 11.4 | 5.2 | -0.49 | -1.55 | -4.07
CCN1CCC(CC(=O)Nc2n[nH]c3nc(-c4cccs4)c(Br)cc23)CC1 | 1.53 | -0.06 | -0.11 | 1.1 | 4.38 | 4.35 | 5.49 | -1.36 | -2.71 | -5.79
COc1cc(C=NNc2ncnc3c2cnn3-c2ccccc2)ccc1O | -3.84 | -0.52 | -2.55 | 9.38 | 41.6 | 10.6 | -1.27 | 3.33 | -0.52 | 3.38
O=C1NC(=O)C(c2ccccc2Cl)=C1Nc1cccc(O)c1 | -1.02 | 0.69 | -0.36 | 0.98 | 0.1 | 3.36 | 1.21 | 3.78 | 3.39 | 1.96
COc1cc(C)c(NC(=O)CN(C)C)cc1Nc1nc(Nc2cccc(F)c2C(N)=O)c2cc[nH]c2n1 | -1.23 | -0.13 | -0.4 | 7.08 | 35.5 | 0.92 | -6.41 | 0.16 | -5.7 | 1.27
Cc1ccc(NC(=O)c2ccnc(N3CCCC3)c2)cc1-c1ccc(C(=O)NCC2CC2)cc1 | 0.63 | 0.74 | -0.47 | 7.04 | 4.49 | 0.55 | 0.16 | 9.14 | 9.33 | 5.82
COc1cc2ncn(-c3cc(OCc4ccccc4Cl)c(C(N)=O)s3)c2cc1OC | -2.81 | 5.21 | -4.96 | 2.2 | 9.54 | -1.84 | 5.14 | 1.96 | 1.01 | 0.65
COc1ccc(-c2ccncc2)cc1C(N)=O | -0.74 | 0.88 | -0.67 | – | 4.44 | 2.55 | 9.39 | 4.74 | 7.06 | 5.87
COc1ccccc1Nc1ncc(-c2ccccc2)o1 | -6.75 | -0.59 | -0.16 | 6.18 | 8.04 | 10.7 | 9.03 | 9.9 | 9.61 | 9.49
CC(C)=Cc1cccc2c1/C(=N/Nc1ccc(S(N)(=O)=O)cc1)C(=O)N2 | 3.96 | 0.66 | 0.76 | 1.84 | 10.6 | 3.49 | 3 | 1.01 | 2.88 | 5.72
Nc1nc(-c2ccc3c(c2)C(=Cc2cc(Br)c(O)c(Br)c2)C(=O)N3)cs1 | -0.49 | -0.01 | 0.02 | 2.7 | 24.1 | 9.67 | 2.3 | 0.26 | 0.06 | -3
NS(=O)(=O)c1ccc(N/N=C2\C(=O)Nc3ccc(C(=O)NCCc4c[nH]cn4)cc32)cc1 | -1.01 | 1.57 | 0.18 | 6.03 | 18.6 | 10.2 | 13 | 4.11 | 3.92 | 7.82
Cc1cc(O)cc(C)c1/C=C/c1cncc(-c2nn[nH]n2)c1 | -1.54 | 1.53 | -0.11 | 2.01 | 6.14 | 4.82 | 4 | 5.96 | 4.65 | 5.04
